Data: PubChem BioAssay (NCATS)
Records with an inconclusive call do not appear. Where a call stands in place of a potency, no number is given. Active and inactive are the calls of the source. Calls follow the shape of the dose curve; as a rule, active = well fitted inhibition curve with a large enough effect; inconclusive = small, poorly fitted or top-dose-only effect; inactive = flat fitted curve, though single readings scatter.

The compounds below were run against Calcium and integrin-binding protein 1 (Homo sapiens) (UniProt Q99828) (assay: Primary qHTS for Identification of Calcium Integrin Binding Protein 1 (CIB1) Competitor (AID 1508620;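 also: GST tagged CIB1 binding a fluorescein labelled alphaIIb integrin peptide tracer; top concentration of the series differs between compounds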)). Conditions: CIB1-GST / FITC-alphaIIb peptide fluorescence polarization; series mostly up to 114 µM.
Sequence of Calcium and integrin-binding protein 1 (Homo sapiens) (Q99828 whole entry, looked up): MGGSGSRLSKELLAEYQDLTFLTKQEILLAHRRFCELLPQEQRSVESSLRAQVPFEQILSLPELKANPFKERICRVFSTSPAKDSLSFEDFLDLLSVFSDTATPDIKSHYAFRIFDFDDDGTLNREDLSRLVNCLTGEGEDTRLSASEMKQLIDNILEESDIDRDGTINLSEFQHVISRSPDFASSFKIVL
How it was run: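 CIB1-GST (1 uM final) and compound incubated 15 min at room temperature before adding FITC-alphaIIb peptide tracer (100 nM final). Competition for binding read by fluorescence polarization (ex 480, em 540) after another 15 min at room temperature.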

`Cc1ccc(-c2cc(C(=O)NCC[S+](=O)([O-])O)c3ccccc3n2)cc1C` was tested. Which Potency did it give?
Its Potency is “inactive”.

`O=C(Nc1ccc(S(=O)(=O)Nc2nccs2)cc1)c1ccnc(-c2ccccc2)c1` was tested. Which Potency did it give?
Its Potency is “inactive”.

Which Potency does the source give for `O=C(Nc1ccc([S+](=O)([O-])Nc2nccs2)cc1)c1ncn[nH]1` here?
The Potency was “inactive”.

With `O=C1CC(c2ccccc2)Cc2[nH]c(=O)c(-c3nc(-c4ccc(F)cc4)cs3)cc21` (centres undefined) as the compound, how does the Potency read?
The Potency was “inactive”.

With `Cc1ccc(S(=O)(=O)Nc2ccccc2C(=O)Nc2nc(-c3ccccc3)c(Br)s2)cc1` as the compound, how does the Potency read?
The Potency was “inactive”.

With `O=C(Nc1nc(-c2ccccc2)cs1)c1cccc(NS(=O)(=O)c2nccs2)c1` as the compound, how does the Potency read?
The Potency was “inactive”.

Which Potency does the source give for `COc1cc(NS(=O)(=O)c2ccc(C)cc2)c(C(=O)Nc2nc(-c3ccccc3)cs2)cc1OC` here?
Its Potency is “inactive”.

With `O=c1[nH]c(CCl)nc2sc3c(c12)CCC3` as the compound, how does the Potency read?
Its Potency is “inactive”.

For `CC(C)(C)OC(=O)N1CCC(C(=O)Nc2ccc([S+](=O)([O-])Nc3nccs3)cc2)CC1`, which Potency is on record?
The Potency was “inactive”.

Which Potency does the source give for `CCCCC(=O)N1CCC(C(=O)Nc2ccc([S+](=O)([O-])Nc3nccs3)cc2)CC1` here?
Its Potency is “inactive”.

`CCOC(=O)C1CCC(C(=O)Nc2ccc([S+](=O)([O-])Nc3nccs3)cc2)CC1` (centres undefined) was tested. Which Potency did it give?
The Potency was “inactive”.

With `Cc1cccc2c(C(=O)O)cc(Cl)nc12` as the compound, how does the Potency read?
The Potency was “inactive”.

How did the Potency turn out when `Cc1ccc(-c2cc(C(=O)Nc3ccccc3)c3ccccc3n2)cc1C` was run?
Its Potency is “inactive”.

`CCCCc1ccc(C(=O)Nc2ccc(S(=O)(=O)Nc3nccs3)cc2)cc1` was tested. Which Potency did it give?
The Potency was “inactive”.

How did the Potency turn out when `Cc1ccc(S(=O)(=O)Nc2ccccc2C(=O)Nc2nc(-c3ccccc3)cs2)cc1` was run?
The Potency was “inactive”.

For `N#Cc1cccc(S(=O)(=O)Nc2cnccc2C(=O)Nc2nc(-c3ccccc3)cs2)c1`, which Potency is on record?
Its Potency is “inactive”.

`O=C(Nc1ccc([S+](=O)([O-])Nc2nccs2)cc1)c1ccccn1` was tested. Which Potency did it give?
Its Potency is “inactive”.

Which Potency does the source give for `Cc1ccc(-c2csc(NC(=O)c3ccccc3NS(=O)(=O)c3ccc(C)cc3)n2)cc1` here?
The Potency was “inactive”.

For `O=C(Nc1nc(-c2ccccc2)cs1)c1ccccc1S(=O)(=O)Nc1nccs1`, which Potency is on record?
The Potency was “inactive”.

`O=C(Cc1nc2ccc(Cl)cc2[nH]1)Nc1ccc(S(=O)(=O)Nc2nccs2)cc1` was tested. Which Potency did it give?
The Potency was “inactive”.

Which Potency does the source give for `O=C(Cc1ccccc1)Nc1ccc(S(=O)(=O)Nc2nccs2)cc1` here?
The Potency was “inactive”.

Which Potency does the source give for `CCNC(=O)C1CCC(C(=O)Nc2ccc([S+](=O)([O-])Nc3nccs3)cc2)CC1` (centres undefined) here?
Its Potency is “inactive”.

With `Cc1cccc(NC(=O)c2cc(-c3ccc(C)c(C)c3)nc3ccccc23)c1` as the compound, how does the Potency read?
Its Potency is “inactive”.

`Cc1ccc(-c2cc(C(=O)Nc3ccc(-c4nn[nH]n4)cc3)c3ccccc3n2)cc1C` was tested. Which Potency did it give?
Its Potency is “inactive”.

`Cc1ccc(S(=O)(=O)NCC(=O)Nc2nc(-c3ccccc3)cs2)cc1` was tested. Which Potency did it give?
Its Potency is “inactive”.

With `O=C(O)c1cccc(S(=O)(=O)Nc2nccs2)c1` as the compound, how does the Potency read?
The Potency was “inactive”.

For `CCCC1CCC(C(=O)Nc2ccc(S(=O)(=O)Nc3nccs3)cc2)CC1` (centres undefined), which Potency is on record?
The Potency was “inactive”.

`Cc1ccc(S(=O)(=O)NCCC(=O)Nc2nc(-c3ccccc3)cs2)cc1` was tested. Which Potency did it give?
The Potency was “inactive”.

Which Potency does the source give for `COc1ccc(-c2csc(NC(=O)c3ccccc3NS(=O)(=O)c3ccc(C)cc3)n2)cc1` here?
The Potency was “inactive”.

`CC(=O)Nc1ccc(S(=O)(=O)Nc2nccs2)cc1` was tested. Which Potency did it give?
Its Potency is “inactive”.

Which Potency does the source give for `CCCCCN1CCC(C(=O)Nc2ccc([S+](=O)([O-])Nc3nccs3)cc2)CC1` here?
The Potency was “inactive”.

With `CC1CC1C(=O)Nc1ccc([S+](=O)([O-])Nc2nccs2)cc1` (centres undefined) as the compound, how does the Potency read?
Its Potency is “inactive”.

`Cc1ccc(S(=O)(=O)Nc2cc(C)ccc2C(=O)Nc2nc(-c3ccccc3)cs2)cc1` was tested. Which Potency did it give?
Its Potency is “inactive”.

`CCCCCC1CCC(C(=O)Nc2ccc(S(=O)(=O)Nc3nccs3)cc2)CC1` (centres undefined) was tested. Which Potency did it give?
The Potency was “inactive”.

Which Potency does the source give for `Cc1ccc(S(=O)(=O)Nc2cc(F)ccc2C(=O)Nc2nc(-c3ccccc3)cs2)cc1` here?
The Potency was “inactive”.

How did the Potency turn out when `O=C(Nc1ccc([S+](=O)([O-])Nc2nccs2)cc1)C1CCNCC1` was run?
Its Potency is “inactive”.

With `O=c1[nH]c(CN2CCOCC2)nc2sc3c(c12)CCCC3` as the compound, how does the Potency read?
Its Potency is “inactive”.

For `Cc1ccc(S(=O)(=O)Nc2cnccc2C(=O)Nc2nc(-c3ccc(-c4ccccc4)cc3)cs2)cc1`, which Potency is on record?
Its Potency is “inactive”.

Which Potency does the source give for `O=S(=O)(Nc1nc(CN2CCOCC2)nc2sc3c(c12)CCC3)c1ccc2c(c1)OCCO2` here?
The Potency was “inactive”.
